Compound activity: PubChem BioAssay, National Center for Advancing Translational Sciences (NCATS)
Most compounds without a hit are left out; they make up all but 2.5% or so of the library.
Casp1 inh – qHTS Assay for Allosteric/Competitive Inhibitors of Caspase-1 | AID 900, 2007 | actives 0.03% (n = 75,000) | Potency, µM (titrated, usually from 57.5 µM), inactives show top-dose activity change, negative = inhibition, most hits filed as inhibitors | Caspase-1 enzyme, Ac-WEHD-AFC fluorogenic rate | P29466;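 further: plate controls were vehicle for no effect and no substrate for full effect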
Caspase-7 inhib – qHTS Assay for Allosteric/Competitive Inhibitors of Caspase-7 | P55210 | recombinant caspase-7, Ac-DEVD-AFC fluorescence rate | Potency, µM (highest dose often 57.5 µM), inactives show top-dose activity change, negative = inhibition, hits mostly inhibitors | actives 0.02% (n = 75,000); active means well fitted inhibition curve with a large enough effect in the main read-out, with a control signal flat, not every such curve was filed as active; inconclusive means small, poorly fitted or top-dose-only effect, or a change in a side signal; further: % of control where 0% means no effect
IkB sig inh – IkB Signaling; actives 0.04% (n = 110,000); ABC-DLBCL IkBa-CBG/CBR dual luciferase ratio, 4 h; response scale: scaled: untreated 0%, proteasome inhibitor 100%; Potency, µM (highest dose often 57.1 µM), for the others: at the top dose IkBa stabilization activation; active means well fitted curve in the direction sought with a large enough effect in the signal ratio, not every such curve was filed as active; inconclusive means small, poorly fitted or top-dose-only effect, or a change in a side signal; the % refers to the signal ratio;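 further: the direction sought is a rising ratio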
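In this assay, an IκBα–CBG68 fusion accumulates when IKK-driven degradation is blocked; native CBR normalizes for cell number. OCI-Ly3 cells were treated 4 h with compound and doxycycline, then green and red light read after Chroma-Glo addition.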
p53ts 32C kill – qHTS Screen for Compounds that Selectively Target Cancer Cells with p53 Mutations: Cytotoxicity of p53ts Cells at the Permissive Temperature; H1299-p53A138V at 32C, ATP luminescence viability, 24 h; Potency, µM (highest dose often 46.1 µM), for the others: at the top dose activity change, negative = cytotoxicity, actives largely listed as cytotoxic; actives 0.93% (n = 130,000);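 further: 0% = DMSO and -100% = full killing by reference compound; nearly all actives have a fitted effect of over 55% in size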
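Viability by ATPlite luminescence after 24 h compound treatment (up to 46 uM) at the permissive 32C. Cells are H1299 carrying p53 A138V. Scale runs from DMSO basal to 100 uM tamoxifen as full kill; AC50 from Hill fits.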
p53ts 39C kill – qHTS Screen for Compounds that Selectively Target Cancer Cells with p53 Mutations: Cytotoxicity of p53ts Cells at the Nonpermissive Temperature; H1299-p53A138V viability at 39C, ATP luminescence, 24 h; Potency, µM (doses to about 46.1 µM), for the others: top-dose activity change, negative = cell killing, hits mostly cytotoxic; actives 1.5% (n = 130,000); AID 902, 2007; further: on the % scale 0 is the no-effect control and ±100 the full control effect; nearly all actives have a fitted effect of over 55% in size
FLuc inh – qHTS Assay for Inhibitors of Firefly Luciferase; AID 411, 2009; actives 2.2% (n = 72,000); Potency, µM (series often up to 57.1 µM), for the others: at the top dose activity change, negative = inhibition, usual class: inhibitors; purified firefly luciferase, luminescence, 8 min; further: on the % scale 0 is the no-effect control and ±100 the full control effect; nearly all actives have a fitted effect of over 40% in size
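Here, luciferase activity is measured as luminescence following an 8 min room-temperature reaction at 10 uM ATP, pH 7.2. Every library sample is titrated.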
* = called active by the depositor; [ ] = another dose, or the depositor's remark. Unless noted, the call rests on the fitted dose curve; in most records, active means well fitted curve in the direction sought with a large enough effect; inconclusive means small, poorly fitted or top-dose-only effect, or another doubt; inactive means no such curve, though single readings can be large; an effect the other way counts as inactive or inconclusive. Potency means the concentration at half of the fitted maximal effect.

Results for O=C1O/C(=C\Br)CC[C@@H]1c1cccc2ccccc12 ?
Casp1 inh: 3.3%; Caspase-7 inhib: 0.4%; IkB sig inh: 4.8%; p53ts 32C kill: 20µM*; p53ts 39C kill: 20µM*; FLuc inh: 1.1%

What do the screens show for `COc1ccccc1-c1nc(C(N)=O)c2[nH]c(=O)n(-c3cccc(C)c3)c2n1`?
Casp1 inh: 1.3%; Caspase-7 inhib: 0.1%; IkB sig inh: -0.8%; p53ts 32C kill: -5.3%; p53ts 39C kill: 3.7%; FLuc inh: -0.8%

Results for O=S(=O)(c1ccccc1)c1nc(-c2ccc(F)cc2)oc1N1CCCCCC1 ?
IkB sig inh: inconclusive; p53ts 32C kill: 4.9%; p53ts 39C kill: 11.5%

How did COc1cc(OC)cc(C(=O)Nc2ccc3c(c2)OCCO3)c1 do in these assays?
IkB sig inh: inconclusive; p53ts 32C kill: 12.6µM*; p53ts 39C kill: 3.98µM*

How did O=C(CCS(=O)(=O)c1nc(-c2cccs2)cc(C(F)(F)F)n1)Nc1cc(Br)ccc1O do in these assays?
IkB sig inh: inconclusive; p53ts 32C kill: inconclusive; p53ts 39C kill: 7.94µM*

How did Nc1nc(-c2ccc(Br)cc2)cs1 do in these assays?
Casp1 inh: -3.1%; Caspase-7 inhib: -5.3%; IkB sig inh: 0.4%; p53ts 32C kill: -6.1%; p53ts 39C kill: -13.4%; FLuc inh: 12.6µM*

How did O=S(=O)(O)c1ccc(N=Nc2ccccc2)cc1 do in these assays?
Casp1 inh: 3.2%[11.5 µM]; Caspase-7 inhib: 1.8%[11.5 µM]; IkB sig inh: -1.8%[11.4 µM]; p53ts 32C kill: 1.8%[9.22 µM]; p53ts 39C kill: 8.7%[9.22 µM]; FLuc inh: 1.9%[11.4 µM]

Results for C[C@@]12CCC(=O)C=C1CC[C@@H]1[C@@H]2[C@H](O)C[C@]2(C)[C@@H]1CC[C@]2(O)C(=O)COC(=O)CCC(=O)O ?
Casp1 inh: 1.7%; Caspase-7 inhib: 1.2%; IkB sig inh: 0.126µM*; p53ts 32C kill: 9.1%; p53ts 39C kill: 12.9%; FLuc inh: 0.3%

Results for CCc1ccc2oc(-c3cc(NC(=O)c4cc(OC)c(OC)c(OC)c4)ccc3O)nc2c1 ?
IkB sig inh: inconclusive; p53ts 32C kill: -29.5%; p53ts 39C kill: 13.7%

Results for CC1CCCCN1c1nc(-c2ccncc2)nc2ccccc12 (configuration not stated) ?
Casp1 inh: -0.8%; Caspase-7 inhib: -1.6%; IkB sig inh: inconclusive; p53ts 32C kill: 10.5%; p53ts 39C kill: 15.1%; FLuc inh: 0.8%

How did CCc1cccc(NC(=O)Cn2c(=O)c(C(F)(F)F)nc3ccccc32)c1 do in these assays?
IkB sig inh: 0.3%; p53ts 32C kill: -1.1%; p53ts 39C kill: -9.4%

How did COc1ccccc1-c1cc(C(F)(F)F)nc(S(=O)(=O)CCCC(=O)N2CCOCC2)n1 do in these assays?
Casp1 inh: -1.1%; Caspase-7 inhib: -3.8%; IkB sig inh: inconclusive; p53ts 32C kill: inconclusive; p53ts 39C kill: inconclusive; FLuc inh: 1.2%

How did Cc1ccc(N=Cc2nc(-c3ccco3)oc2O)cc1 do in these assays?
Casp1 inh: inconclusive; Caspase-7 inhib: -8.8%; IkB sig inh: 4.5%; p53ts 32C kill: -0.8%; p53ts 39C kill: -16.8%; FLuc inh: 15.8µM*

Results for CS(=O)(=O)c1nc(-c2ccccc2)cc(C(F)(F)F)n1 ?
Casp1 inh: 1.9%; Caspase-7 inhib: -1.0%; IkB sig inh: inconclusive; p53ts 32C kill: 6.31µM*; p53ts 39C kill: inconclusive; FLuc inh: -3.2%

How did CCCS(=O)(=O)c1ncc(Cl)c(C(=O)Nc2c(C(=O)Nc3ccccc3)oc3ccccc23)n1 do in these assays?
IkB sig inh: inconclusive; p53ts 32C kill: inconclusive; p53ts 39C kill: 6.31µM*

What do the screens show for `Cn1nnc(NC(=O)c2cccc(F)c2)n1`?
Casp1 inh: 1.2%; Caspase-7 inhib: 3.2%; IkB sig inh: -0.6%; p53ts 32C kill: -8.0%; p53ts 39C kill: 7.2%; FLuc inh: -1.3%

Results for Clc1cccc(CSc2nc(NCCc3ccccc3)c3ccccc3n2)c1 ?
IkB sig inh: -1.2%; p53ts 32C kill: -17.7%; p53ts 39C kill: -22.8%

What do the screens show for `CCOC(=O)c1c(-c2ccc(C)o2)csc1NC(=O)COC(=O)c1cccs1`?
Casp1 inh: 0.1%; Caspase-7 inhib: -1.3%; IkB sig inh: inconclusive; p53ts 32C kill: 3.8%; p53ts 39C kill: -1.5%; FLuc inh: -13.7%

How did CCOC(=O)c1cnc(-c2ccccc2)nc1N do in these assays?
Casp1 inh: 1.9%; Caspase-7 inhib: 1.9%; IkB sig inh: inconclusive; p53ts 32C kill: inconclusive; p53ts 39C kill: inconclusive; FLuc inh: 20µM*

How did O=C(c1cc2cc(Cl)ccc2oc1=O)N1CCOCC1 do in these assays?
Casp1 inh: -0.2%; Caspase-7 inhib: -0.1%; IkB sig inh: 1.2%; p53ts 32C kill: 16.7%; p53ts 39C kill: 11.2%; FLuc inh: 0.9%

Results for Cc1csc(NC(=O)c2sc3nc(-c4cccs4)ccc3c2N)n1 ?
Caspase-7 inhib: inconclusive; IkB sig inh: inconclusive; p53ts 32C kill: -23.0%; p53ts 39C kill: -8.3%; FLuc inh: 20µM*

What do the screens show for `Cc1cc(C(=O)Nc2ccccn2)cs1`?
Casp1 inh: -0.9%; Caspase-7 inhib: 0.9%; IkB sig inh: 4.6%; p53ts 32C kill: inconclusive; p53ts 39C kill: inconclusive; FLuc inh: 12.6µM*

What do the screens show for `COc1ccc(N=[N+]([O-])c2ccc(OC)cc2)cc1`?
Casp1 inh: -1.5%; Caspase-7 inhib: 0.1%; IkB sig inh: inconclusive; p53ts 32C kill: -2.9%[1.84 µM]; p53ts 39C kill: 15.8µM*

How did Cn1c(OCc2ccco2)nc2c1c(=O)n(Cc1ccc(Cl)c(Cl)c1)c(=O)n2C do in these assays?
FLuc inh: -0.4%[25.5 µM]

What do the screens show for `CS(=O)(=O)c1ncc(Cl)c(C(=O)N2CCN(c3cccc(Cl)c3)CC2)n1`?
IkB sig inh: inconclusive; p53ts 32C kill: 12.6µM*; p53ts 39C kill: 2.51µM*

How did CCOc1ccc(S(=O)(=O)c2c(C(=O)c3ccc(CC)cc3)cnc3ccc(C)cc23)cc1 do in these assays?
IkB sig inh: 1.3%; p53ts 32C kill: 13.1%; p53ts 39C kill: -13.0%

What do the screens show for `Cc1ccc(CS(=O)(=O)c2ncc(Cl)c(C(=O)Nc3nnc(C(C)C)s3)n2)cc1`?
IkB sig inh: -0.2%; p53ts 32C kill: 12.6µM*; p53ts 39C kill: 5.01µM*

Results for CCOc1ccc(NC(=O)CSc2nnc(-c3ccncc3)n2CC2CCCO2)cc1 (configuration not stated) ?
Casp1 inh: -0.3%; Caspase-7 inhib: -1.0%; IkB sig inh: 0.7%; p53ts 32C kill: -4.8%; p53ts 39C kill: -5.3%; FLuc inh: -1.8%

What do the screens show for `Cn1ncc(C#N)c1NC(=O)c1nn2cccnc2c1Cl`?
Casp1 inh: -2.0%; Caspase-7 inhib: 0.1%; IkB sig inh: -2.4%; p53ts 32C kill: 5.6%; p53ts 39C kill: 0.7%; FLuc inh: 0.2%

Results for CCCc1ccc(-c2ccc(C(=O)O)cc2)nc1 ?
Casp1 inh: 2.4%; Caspase-7 inhib: -4.2%; IkB sig inh: inconclusive; p53ts 32C kill: inconclusive; p53ts 39C kill: -27.6%; FLuc inh: 15.8µM*

How did COc1cc(/C=C(\C#N)c2nc3ccccc3[nH]2)ccc1OCc1ccc(F)cc1 do in these assays?
IkB sig inh: 2.6%; p53ts 32C kill: inconclusive; p53ts 39C kill: -2.6%

What do the screens show for `O=C(Nc1ccc(-c2cn3ccsc3n2)cc1)C1CCCC1`?
Casp1 inh: -1.1%; Caspase-7 inhib: 0.2%; IkB sig inh: -0.2%; p53ts 32C kill: 5.01µM*; p53ts 39C kill: 2.51µM*; FLuc inh: 2.51µM*
